PubChem BioAssay AID2284193 (EPA ToxCast)
Active and inactive are the calls of the source. How the source made its calls: active means hit-call score of the fitted dose curve at least 0.9, where 1 is the maximum; inactive means score below 0.9.

These compounds were tested against human Tachykinin Receptor NK1 Agonism, TACR1 (gene 6869) (UniProt P25103) (assay: ERF_TW_GPCR_hTACR1: Eurofins (ERF) G Protein-Coupled Receptor (GPCR) Radioligand Binding LeadHunter Assay for human Tachykinin Receptor NK1 Agonism).
human Tachykinin Receptor NK1 Agonism, TACR1 (gene 6869), sequence (P25103 whole entry, looked up): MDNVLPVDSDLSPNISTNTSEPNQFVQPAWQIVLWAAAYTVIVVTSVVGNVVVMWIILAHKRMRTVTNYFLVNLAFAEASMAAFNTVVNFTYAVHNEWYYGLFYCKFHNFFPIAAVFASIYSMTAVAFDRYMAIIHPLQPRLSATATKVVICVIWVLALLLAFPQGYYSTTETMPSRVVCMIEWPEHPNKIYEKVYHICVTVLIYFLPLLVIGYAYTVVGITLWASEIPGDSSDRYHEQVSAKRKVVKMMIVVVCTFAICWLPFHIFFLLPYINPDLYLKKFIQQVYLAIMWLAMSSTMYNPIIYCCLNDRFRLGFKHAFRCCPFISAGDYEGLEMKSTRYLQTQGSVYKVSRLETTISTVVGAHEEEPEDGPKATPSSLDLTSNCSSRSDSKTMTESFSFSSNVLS
Protocol: ERF_TW_GPCR_hTACR1 is a biochemical, single-readout assay that uses extracted gene-proteins in a cell-free assay. Measurements were taken 1.5 hour after chemical dosing in a 96-well plate. See NK1 Human Tachykinin GPCR Binding (Agonist Radioligand) Assay, Panlabs.ERF_TW_GPCR_hTACR1 is an assay component calculated from the ERF_TW_GPCR_hTACR1 assay. It is designed to measure radioligand binding using a type of binding reporter as detected by scintillation counting with radiometry technology.Data from the assay component ERF_TW_GPCR_hTACR1 was analyzed at the assay endpoint, ERF_TW_GPCR_hTACR1, in the positive analysis fitting direction relative to DMSO as the negative control and baseline of activity. Using a type of binding reporter, gain-of-signal activity can be used to understand changes in radioligand binding as they relate to gene TACR1. To generalize the intended target to other relatable targets, this assay endpoint is annotated to the gpcr intended target family, where the subfamily is tachykinin.
Human recombinant neurokinin NK1 receptors expressed in CHO cells are used in modified Tris-HCL buffer pH 7.4. A 36 ug aliquot is incubated with 0.8 nM [3H]Substance P for 90 minutes at 4C. Non-specific binding is estimated in the presence of 10 uM L-703,606. Receptors are filtered and washed, the filters are then counted to determine [3H]Substance P specifically bound. […]

Structure (SMILES) | AC50 | outcome
COc1cc(CCC(=O)CC(=O)CCc2ccc(O)c(OC)c2)ccc1O | 5 µM (active) | –
CCCCC[C@H](O)CC(=O)CCc1ccc(O)c(OC)c1 | – | inactive
